Compound activity (PubChem BioAssay)
In the library only some 21% were active in any assay of this set; here they are far more common.
CHX counter – Cycloheximide Counterscreen for Small Molecule Inhibitors of Shiga Toxin; cell reporter, cycloheximide protein synthesis inhibition counterscreen; max response, %; 300,000 tested, 12% active; AID 2314, 2010; in the data active = max response mostly above about 13%, no sharp cut-off; inactive = mostly below about 14%; note: read at 38.3 µM for the half of the compounds with a filed dose
HCMV inh – qHTS Assay for inhibitors of the human cytomegalovirus (HCMV). 410,000 tested, 4.5% active. HFF cells, HCMV-luciferase reporter, 72 h; hits give low values. activity change, negative = inhibition, % at 57.5 µM; in the data active = activity change below about -60%; inconclusive = no clear call, values can overlap the other calls; inactive = above about -39%
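Two compound doses tested in HFFs infected with HCMV-luciferase, MOI 1 PFU/cell, 72 h at 37C. Lysate luminescence read with OneGlo; data normalized against buffer-only and 10uM Salinomycin inhibitor controls.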
Shiga inhibitor – A qHTS for Small Molecule Inhibitors of Shiga Toxin | Vero cells, Shiga toxin protein synthesis inhibition reporter | inhibition, % at 38.7 µM | 290,000 tested, 9.2% active; in the data active = inhibition mostly above about 28%, no sharp cut-off; inactive = mostly below about 43%
Pf growth 48h – Primary qHTS for delayed death inhibitors of the malarial parasite plastid, 48 hour incubation. P. falciparum luciferase growth in erythrocytes, 48 h. Potency, µM (series often up to 28.7 µM), actives largely listed as inhibitors. 310,000 tested, 5.9% active. AID 504832, 2011
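First compound was added to culture medium, then infected red cells at 0.1% parasitemia and 2% hematocrit (final). After incubation at 37 C under 5% CO2, luciferase detection reagent was dispensed and light output recorded.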
HCV inh – qHTS Assay for Inhibitors of Hepatitis C Virus (HCV); 340,000 tested, 3.4% active; Huh7.5.1 HCVcc-Cre infection, luciferase reporter, 44 h; Potency, µM (top dose mostly 41.8 µM), hits mostly inhibitors; AID 651820, 2012
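Compounds are dispensed onto cells plated 4 h earlier at 1,000 per well, with HCVcc-Cre virus (about 0.5 moi) added next. Following 44 h of culture, luminescent signal is measured for 15 sec after 15 min with substrate at room temperature.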
Pf growth 96h – Primary qHTS for delayed death inhibitors of the malarial parasite plastid, 96 hour incubation; P. falciparum luciferase reporter growth, 96 h; Potency, µM (titrated, usually from 28.7 µM), actives largely listed as inhibitors; 320,000 tested, 6.9% active
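P. falciparum expressing integrated firefly luciferase grown in erythrocytes (2% hematocrit, 0.05% parasitemia final) with compounds for 96 hours at 37 C, 5% CO2. Growth inhibition read as loss of luminescence after adding luciferase detection reagent.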
Each line names hits and unclear results; the compound was inactive in the other large screens. Unless noted, calls come from the whole dose curve; as a rule, active = well fitted inhibition curve with a large enough effect; inconclusive = small, poorly fitted or top-dose-only effect, or another doubt; inactive = no such curve, though single readings can be large or run the other way.

COc1ccc(OC)c(CN2CCN(CCc3ccccc3)C(CCO)C2)c1 (configuration not stated)	Pf growth 96h 13.1µM
CC(=O)[C@H]1CC[C@H]2C3CC=C4C[C@@H](O)CC[C@]4(C)C3CC[C@]12C (some centres not stated)	none (no result: CHX counter, HCMV inh, Shiga inhibitor, HCV inh)
C=CCN1C(=O)C(CC(=O)NCC)SC1=Nc1cc(Cl)ccc1Cl (configuration not stated)	Pf growth 96h 1.2µM
COc1ccc(C(=O)CC2(O)C(=O)N(CCc3ccccc3)c3ccc(Br)cc32)cc1OC (configuration not stated)	none (no result: CHX counter, Shiga inhibitor, Pf growth 48h, HCV inh, Pf growth 96h)
Cc1ccc(CNCc2c(C(=O)O)n(Cc3ccccc3C)c3cc(C)ccc23)cc1	none (no result: CHX counter, Shiga inhibitor, Pf growth 48h, HCV inh, Pf growth 96h)
COc1cccc(CNC(=O)c2ccc(NC(=O)N3CC(C)Sc4ccccc43)cc2)c1 (configuration not stated)	none (no result: CHX counter, Shiga inhibitor, Pf growth 48h, HCV inh, Pf growth 96h)
CC(=O)CCSc1ncnc2sc(-c3ccccc3)cc12	HCMV inh -112
O=C(/C=C/Nc1ccccc1O)c1ccco1	CHX counter 37.9, Shiga inhibitor 63.1
CCN(CC)C(=O)CS(=O)(=O)CC(=O)Nc1cc(OCCOC)c(Cl)cc1Cl	Pf growth 96h inconclusive
Cc1nc2ccccc2nc(C)c1=NOCc1ccc(C#N)cc1	CHX counter 28.9, Shiga inhibitor 66.5, Pf growth 96h inconclusive
Cc1cc(NC(=O)CCC(=O)N(c2ccccc2)C(C(=O)NC2CCCC2)c2cccs2)no1 (configuration not stated)	Pf growth 48h inconclusive (no result: Pf growth 96h)
Cc1cccc(OCC(=O)N/N=C/c2sc(=O)n(Cc3cccc(C(=O)O)c3)c2Cl)c1	Pf growth 96h inconclusive
CCNC(=O)NCc1cccc(Cl)c1	none (no result: CHX counter, HCMV inh, Shiga inhibitor, HCV inh)
OCCC1CN(Cc2cc(F)ccc2F)CCN1CCCc1ccccc1 (configuration not stated)	Pf growth 48h inconclusive, Pf growth 96h 13.1µM
CCCOc1ccc(N2CC(C(=O)Nc3ccccc3C(=O)NC)CC2=O)cc1 (configuration not stated)	Pf growth 96h inconclusive
COc1cc(OC)c(OC)cc1CN1CCC(O)CC1	none
CC(C)(C)c1ccc(C(=O)NC(=O)COC(=O)CCS(=O)(=O)c2ccccc2)cc1	none (no result: CHX counter, Shiga inhibitor)
CCCN1C(=O)C2(c3ccccc31)c1c(oc3ccc(C)cc3c1=O)C(=O)N2CCOC (configuration not stated)	none (no result: CHX counter, Shiga inhibitor, Pf growth 48h, HCV inh, Pf growth 96h)
O=[N+]([O-])c1ccc(CSc2ccc(S(=O)(=O)N3CCCC3)cn2)cc1	Pf growth 48h inconclusive (no result: CHX counter, HCMV inh, Shiga inhibitor)
N/C(=N\OC(=O)COc1ccccc1Cl)c1ccccn1	CHX counter 44.6, Shiga inhibitor 64.8
CCOc1ccc(CN(C)Cc2cc(=O)oc3c(C)c(C)ccc23)cc1OC	HCV inh 11µM (no result: CHX counter, Shiga inhibitor, Pf growth 48h, Pf growth 96h)
Cc1cccc(N(C)S(=O)(=O)c2nnc(NC(=O)C3CCCCC3)s2)c1	none (no result: CHX counter, Shiga inhibitor, HCV inh)
Cc1cc(F)ccc1NC(=O)C(c1ccccc1)N1Cc2ccccc2C1=O (configuration not stated)	none (no result: CHX counter, Shiga inhibitor, Pf growth 48h, HCV inh, Pf growth 96h)
CC(C)c1ccc(Nc2ccc(C(=O)O)cc2[N+](=O)[O-])cc1	CHX counter 19
COc1cc(CN2CC(=O)N(c3cccc(Cl)c3C)C2=S)cc(OC)c1OC	HCMV inh -63, Pf growth 48h 2.6µM
O=C(COC(=O)CNC(=O)c1ccccc1)Nc1nc(-c2ccccc2)cs1	CHX counter 25
COC(=O)C(=O)Nc1cccc2cccnc12	none (no result: HCMV inh, Pf growth 48h, HCV inh, Pf growth 96h)
Cc1ccc(/C=C2\C(=O)NC(=O)N(CC3CCCO3)C2=O)s1 (configuration not stated)	none
COc1ccc(C(=O)N/C(=C\c2cccs2)c2nc3ccccc3[nH]2)cc1OC	CHX counter 22, Shiga inhibitor 98, Pf growth 48h inconclusive, Pf growth 96h inconclusive
CCOC(=O)c1[nH]c(C)c(C(=O)Nc2ccccc2F)c1C	CHX counter 25, Shiga inhibitor 60, HCV inh inconclusive, Pf growth 96h inconclusive
CCOC(=O)c1c(C)n(C)c2ccc(OCCN(C)C)cc12	none (no result: Pf growth 96h)
CCc1ccccc1Nc1nc(N)nc(COC(=O)C2CCN(C(=O)c3ccc(F)cc3)CC2)n1	Pf growth 48h 12µM, Pf growth 96h inconclusive (no result: CHX counter, Shiga inhibitor)
Cc1nn(-c2ccccc2)c2sc(C(=O)NC3CC3)cc12	CHX counter 52, Shiga inhibitor 81, Pf growth 48h inconclusive, HCV inh 13µM
Cc1ccnc(NC(c2cc(C)ccc2O)c2ccc3cccnc3c2O)c1 (configuration not stated)	none (no result: CHX counter, Shiga inhibitor, Pf growth 48h, HCV inh, Pf growth 96h)
COc1ccc(C)cc1NC(=O)C(OC(=O)CNC(=O)c1ccc(Br)cc1)c1ccccc1 (configuration not stated)	CHX counter 12, HCV inh inconclusive
CC1NC(C)(C)Cc2c1ccc1ccccc21 (configuration not stated)	none
CCOc1ccccc1NC(=O)CSc1ccc([N+](=O)[O-])cc1	HCMV inh inconclusive, Pf growth 48h 2.94µM, Pf growth 96h 2.33µM
COc1ccc(N/C=C(\C#N)c2ccc(OCCCF)cc2)cc1	HCMV inh -91, HCV inh inconclusive (no result: Pf growth 96h)
C/C(=N\Nc1cc(C)nc(NCc2ccccc2)n1)c1ccc([N+](=O)[O-])cc1	Pf growth 48h inconclusive, HCV inh inconclusive, Pf growth 96h inconclusive
CC[N+]1(CC)CC2=Cc3c(ccc4ccccc34)C(C)C2C1 (configuration not stated)	Pf growth 48h 2.33µM, Pf growth 96h 1.47µM
NC(N)=Nc1ccc(N=C(N)N)cc1	Pf growth 48h inconclusive, Pf growth 96h 8.28µM
Cn1cc(C(=O)c2ccc(Cl)cc2Cl)cc1C(=O)N/N=C(\N)COc1ccc(F)cc1	Pf growth 48h inconclusive, HCV inh 10µM (no result: Pf growth 96h)
Cc1cc(C)c(NC(=O)C2CC(=O)N(c3ccc4c(c3)OCCO4)C2)c(C)c1 (configuration not stated)	CHX counter 26.0, HCV inh inconclusive (no result: Pf growth 48h)
CNC(=S)NNC(=O)c1cc(C(C)(C)C)nn1Cc1ccc(F)cc1	Pf growth 48h inconclusive, Pf growth 96h inconclusive
CCN1CCSc2ccc(C(=O)NCc3ccccc3F)cc21	Pf growth 48h inconclusive, HCV inh inconclusive
NC(N)=NN=C1CCCCCCCCCCC1	Pf growth 48h 10.4µM, Pf growth 96h 3.7µM
O=C(CSc1nc2c(oc3ccccc32)c(=O)n1-c1ccccc1)Nc1ccccc1F	none (no result: CHX counter, Shiga inhibitor, Pf growth 48h, HCV inh, Pf growth 96h)
CCCCN(C(=O)CCC(=O)Nc1cc(C)on1)C(C(=O)NC1CCCC1)c1ccccc1OCC (configuration not stated)	Pf growth 48h 14.7µM
CCCS(=O)(=O)N1CCC(C(=O)N2CCCC2)CC1	Pf growth 96h 12µM
CCOC(=O)C1CCCN(C(=O)CN2C(=O)C(CC)Oc3ccc(C)cc32)C1 (configuration not stated)	Pf growth 96h 13µM
O=C(CN(Cc1ccc(F)cc1)C(=O)CCC(=O)Nc1nccs1)NCC1CCCO1 (configuration not stated)	Pf growth 96h inconclusive
CCCCOc1ccc(C(=O)NCc2nnnn2-c2ccc(C)c(C)c2)cc1	none (no result: CHX counter, Shiga inhibitor, Pf growth 48h, HCV inh, Pf growth 96h)
CC(NS(=O)(=O)c1ccc(N)cc1)C1CC2CCC1C2 (configuration not stated)	none
CC(C)NC(=O)C1CCN(C2CCN(Cc3cn[nH]c3-c3ccccc3)CC2)CC1	HCMV inh inconclusive
CNS(=O)(=O)c1cccc(C(=O)NCC(C)(C)N2CCCCC2)c1	none
CC(C)C(c1nnnn1C1CCCC1)N1c2ccccc2CC1C (configuration not stated)	Pf growth 48h 3.7µM, HCV inh inconclusive, Pf growth 96h inconclusive
CN(C)c1ccc(/C=N/n2ncc3ccccc32)cc1	CHX counter 39, Shiga inhibitor 98, HCV inh inconclusive, Pf growth 96h inconclusive (no result: HCMV inh)
Cc1cccc(Cc2cnc(NC(=O)c3ccc(C)o3)s2)c1	CHX counter 35, Shiga inhibitor 71, HCV inh inconclusive (no result: Pf growth 48h)
